Test results reported in PubChem BioAssay (Tox21).
Inconclusive results are not listed. Calls of active or inactive are those of the source. Unless noted, calls follow the shape of the dose curve; as a rule, active = well fitted curve in the direction sought with a large enough effect in the repeat runs; inconclusive = weak or mixed curves; inactive = no such curve, though single readings can be large; an effect the other way counts as inactive or inconclusive. Where a SMILES comes first, the peptide text is derived from it.

Key:
[1] = qHTS assay to identify small molecule agonists of the peroxisome proliferator-activated receptor delta (PPARd) signaling pathway - cell viability counter screen (AID 743211); also: nearly all actives have a fitted effect of over 55% in size
Procedure, shortened: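 Luminescent ATP viability assay (CellTiter-Glo, 30 min RT) in UAS-bla HEK293H cells carrying the PPAR delta reporter construct, 3000 cells/well, after a 17 h compound treatment at 37 C.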

[2] = target: Peroxisome proliferator-activated receptor delta (Homo sapiens) (UniProt Q03181); assay: qHTS assay to identify small molecule agonists of the peroxisome proliferator-activated receptor delta (PPARd) signaling pathway (AID 743212; calls by dose curve)
Peroxisome proliferator-activated receptor delta (Homo sapiens), sequence (Q03181 whole entry, looked up): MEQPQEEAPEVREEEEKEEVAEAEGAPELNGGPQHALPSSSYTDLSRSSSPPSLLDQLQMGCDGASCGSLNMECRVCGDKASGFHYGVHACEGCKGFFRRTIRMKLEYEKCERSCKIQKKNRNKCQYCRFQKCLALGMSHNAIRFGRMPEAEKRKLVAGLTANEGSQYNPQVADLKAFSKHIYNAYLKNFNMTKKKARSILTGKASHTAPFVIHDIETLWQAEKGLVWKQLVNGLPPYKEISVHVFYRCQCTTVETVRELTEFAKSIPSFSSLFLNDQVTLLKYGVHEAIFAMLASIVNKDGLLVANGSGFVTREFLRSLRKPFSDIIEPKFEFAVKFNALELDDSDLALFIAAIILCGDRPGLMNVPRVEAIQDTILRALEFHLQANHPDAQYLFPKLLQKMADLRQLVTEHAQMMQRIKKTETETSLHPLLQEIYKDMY
Procedure, shortened: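 GeneBLAzer PPARd UAS-bla HEK293H cells (beta-lactamase reporter under UAS control), plated and rested 5 h at 37 C, then exposed to compounds in DMSO at 37 C; LiveBLAzer B/G FRET substrate added, 2 h room temperature, fluorescence read.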

[3] = qHTS assay to identify small molecule antagonists of the peroxisome proliferator-activated receptor delta (PPARd) signaling pathway - cell viability counter screen (AID 743213); also: nearly all actives have a fitted effect of over 50% in size
Procedure, shortened: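 Agonist-stimulated (L165041, 300 nM final) HEK293H PPARd UAS-bla cells are exposed to compounds for 17 h at 37 C, and ATP-based luminescence (CellTiter-Glo) from the same wells reports cytotoxicity.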

[4] = target: Peroxisome proliferator-activated receptor delta (Homo sapiens) (UniProt Q03181); assay: qHTS assay to identify small molecule antagonists of the peroxisome proliferator-activated receptor delta (PPARd) signaling pathway (AID 743215; active = well fitted inhibition curve with a large enough effect in the signal ratio in the repeat runs, not every such curve was filed as active; the % refers to the signal ratio; also: series mostly up to about 62 µM)
Procedure, shortened: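 Antagonist-mode beta-lactamase reporter screen: HEK293H cells with UAS-bla under PPARd control, stimulated by 300 nM L165041 (final) alongside test compound for 17 h at 37 C, then FRET fluorescence after 2 h substrate incubation.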

[5] = target: Bile acid receptor (Homo sapiens) (UniProt Q96RI1); assay: qHTS assay to identify small molecule antagonists of the farnesoid-X-receptor (FXR) signaling pathway (AID 743217; active = well fitted inhibition curve with a large enough effect in the signal ratio in the repeat runs, not every such curve was filed as active; the % refers to the signal ratio)
Bile acid receptor (Homo sapiens), sequence (Q96RI1 whole entry, looked up): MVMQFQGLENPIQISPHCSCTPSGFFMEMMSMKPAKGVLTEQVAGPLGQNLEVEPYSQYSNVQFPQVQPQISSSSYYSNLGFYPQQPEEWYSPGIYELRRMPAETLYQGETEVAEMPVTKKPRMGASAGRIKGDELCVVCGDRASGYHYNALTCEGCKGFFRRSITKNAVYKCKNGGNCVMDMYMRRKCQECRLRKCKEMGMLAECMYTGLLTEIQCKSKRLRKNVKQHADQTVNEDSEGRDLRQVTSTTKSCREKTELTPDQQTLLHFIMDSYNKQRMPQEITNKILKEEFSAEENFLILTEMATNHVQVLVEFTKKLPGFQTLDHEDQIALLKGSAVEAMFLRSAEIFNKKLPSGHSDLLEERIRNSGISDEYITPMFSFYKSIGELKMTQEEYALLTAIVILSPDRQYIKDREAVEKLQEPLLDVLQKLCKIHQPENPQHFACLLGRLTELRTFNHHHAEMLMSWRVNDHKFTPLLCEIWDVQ
Procedure, shortened: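 Beta-lactamase reporter under UAS control in HEK 293T cells; compound exposure 16 h at 37 °C in the presence of chenodeoxycholic acid (50 uM final); signal from B/G FRET substrate after 2 h at room temperature.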

[6] = qHTS assay to identify small molecule agonists of the farnesoid-X-receptor (FXR) signaling pathway - cell viability counter screen (AID 743218); also: nearly all actives have a fitted effect of over 45% in size
Procedure, shortened: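 In GeneBLAzer FXR-UAS-bla HEK 293T cells, compounds act for 16 h at 37 C. Cell viability is then scored in the reporter wells by CellTiter-Glo, 30 min at RT, luminescence.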

[7] = qHTS assay to identify small molecule antagonists of the farnesoid-X-receptor (FXR) signaling pathway - cell viability counter screen (AID 743221; active = well fitted cell-killing curve with a large enough effect in the repeat runs, not every such curve was filed as active; also: nearly all actives have a fitted effect of over 50% in size)
Procedure, shortened: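 In GeneBLAzer FXR-UAS-bla HEK 293T cells stimulated with 50 uM chenodeoxycholic acid (final), compounds acted for 16 h at 37 C. Viability was assessed afterwards by CellTiter-Glo luminescence.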

[8] = target: Bile acid receptor (Homo sapiens) (UniProt Q96RI1); assay: qHTS assay to identify small molecule agonists of the farnesoid-X-receptor (FXR) signaling pathway (AID 743220; active = well fitted activation curve with a large enough effect in the signal ratio in the repeat runs, not every such curve was filed as active; the % refers to the signal ratio)
Procedure, shortened: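 Beta-lactamase reporter under UAS control in GeneBLAzer FXR HEK 293T cells (5000/well) measured with LiveBLAzer FRET substrate after 2 h at room temperature. Compound exposure lasted 16 h at 37C.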

[9] = target: Vitamin D3 receptor (Homo sapiens) (UniProt P11473); assay: qHTS assay to identify small molecule agonists of the vitamin D receptor (VDR) signaling pathway (AID 743222; calls by dose curve)
Vitamin D3 receptor (Homo sapiens), sequence (P11473 whole entry, looked up): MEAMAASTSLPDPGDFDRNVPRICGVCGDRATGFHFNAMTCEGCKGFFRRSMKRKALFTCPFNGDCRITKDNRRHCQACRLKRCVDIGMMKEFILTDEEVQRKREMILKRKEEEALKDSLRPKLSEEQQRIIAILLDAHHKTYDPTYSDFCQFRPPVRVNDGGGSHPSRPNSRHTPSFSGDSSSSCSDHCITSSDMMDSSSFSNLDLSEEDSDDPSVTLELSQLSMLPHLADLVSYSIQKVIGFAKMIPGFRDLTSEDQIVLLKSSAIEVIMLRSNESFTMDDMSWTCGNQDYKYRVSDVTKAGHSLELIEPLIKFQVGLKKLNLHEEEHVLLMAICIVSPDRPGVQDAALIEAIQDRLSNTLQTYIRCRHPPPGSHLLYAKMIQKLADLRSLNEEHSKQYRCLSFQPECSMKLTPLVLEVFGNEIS
Procedure, shortened: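 Agonist activity measured in VDR-bla reporter cells. Exposure 16 h, 37C, 5% CO2; detection by B/G FRET substrate, 2 h RT.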

[10] = target: Vitamin D3 receptor (Homo sapiens) (UniProt P11473); assay: qHTS assay to identify small molecule antagonists of the vitamin D receptor (VDR) signaling pathway (AID 743223; active = well fitted inhibition curve with a large enough effect in the signal ratio in the repeat runs, not every such curve was filed as active; the % refers to the signal ratio)
Procedure, shortened: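 Agonist 1alpha,25-dihydroxyvitamin D3 (3 nM in well) was added with each compound to VDR-bla cells preincubated 4 h. Cells stood 16 h at 37C, then FRET substrate 2 h at room temperature; fluorescence intensity recorded.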

Measured: outcome

OCC(O)CN1CCN(c2ccccc2)CC1 (stereo not drawn)
not listed: [8] | [9] | [10]
inactive: all other assays above

CC1=C(O)C(=O)C(C)O1 (stereo not drawn)
not listed: [6] | [9] | [10]
inactive: all other assays above

COc1cc2c(cc1OC)C(=O)C(CC1CCN(Cc3ccccc3)CC1)C2 (stereo not drawn)
not listed: [5] | [9] | [10]
inactive: all other assays above

O=C(CN1CCNCC1)NC1CCCCC1
inactive: [1] | [2] | [3] | [4] | [6] | [7]

CCOCCOCC
not listed: [8] | [10]
inactive: all other assays above

C#CCN[C@@H]1CCc2ccccc21
inactive: [1] | [2] | [3] | [4] | [6] | [7]

CC12CCC(C1)C(C)(C)C2O (stereo not drawn)
not listed: [6] | [7]
inactive: all other assays above

CC(O)CC(C)O (stereo not drawn)
inactive: all assays above

COc1cc(/C=C/C(N)=O)cc(OC)c1OC
inactive: all assays above

CC(C)(CO)C(O)C(=O)NCCCO (stereo not drawn)
inactive: all assays above

O=C(O)c1cc2ccccc2nc1C(=O)O
inactive: all assays above

CC(=O)N[C@@H](CO)C(=O)N[C@@H](CC(=O)O)C(=O)N[C@@H](CCCCN)C(=O)N1CCC[C@H]1C(=O)O (Ac-SDKP-OH)
not listed: [8]
inactive: all other assays above

CN(C)C(C)(C)CO
not listed: [6] | [8]
inactive: all other assays above

CC1(C)Cc2cccc(N)c2O1
not listed: [6]
inactive: all other assays above

Cc1cccc(Cl)c1
not listed: [9] | [10]
inactive: all other assays above

C[C@H]1[C@@H](c2ccccc2)NC(=O)N1C
inactive: all assays above

CSc1cnccn1
not listed: [6] | [8]
inactive: all other assays above

Nc1nnnn1-c1ccccc1
inactive: all assays above

O=C(CCCl)NCCc1ccccc1
inactive: all assays above

O=C(Cn1ccnc1[N+](=O)[O-])NCc1ccccc1
not listed: [9] | [10]
inactive: all other assays above

CC/C(C)=N\O[Si](C)(O/N=C(\C)CC)O/N=C(\C)CC
not listed: [10]
inactive: all other assays above

C=CCCCCCCCCC(=O)OCCCC
inactive: all assays above

CCC(C)C(=O)OCCc1ccccc1 (stereo not drawn)
not listed: [5] | [9] | [10]
inactive: all other assays above

CC(C)OC(=O)CCC(=O)OC(C)C
not listed: [6]
inactive: all other assays above

CO/N=C(/C(=O)N[C@@H]1C(=O)N2C(C(=O)[O-])=C(C[n+]3ccn4ncccc43)CS[C@H]12)c1nsc(N)n1
inactive: [1] | [2] | [3] | [4] | [6] | [7]

Cc1c(N)cccc1Cl
not listed: [8] | [9]
inactive: all other assays above
